This is part of a sample that, as a whole, favours compounds with a hit. Of some 79,000 tested, about 15% had one in any assay. Cut-off read from the data, not from the text of the source: active = growth inhibition above about 70%; inactive = the rest.
Tests used:
[1] = NCI Yeast Anticancer Drug Screen. Data for the rad50 strain (AID 155);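 note: 0% = growth of vehicle-only cultures of the same strain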; details: S. cerevisiae rad50 strain growth inhibition; at 50.0 µM; hits give high values
Outline: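 Yeast carrying a defined DNA repair defect were exposed to test compounds, and growth was compared with vehicle-treated controls to give percent inhibition.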

[2] = NCI Yeast Anticancer Drug Screen. Data for the mec2-1 strain (AID 157); details: S. cerevisiae mec2-1 strain, at 50.0 µM, hits give high values
Outline: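 Test agents were screened against the mec2-1 yeast strain, with defined DNA repair or cell cycle alteration. Growth was scored as inhibition against vehicle-only controls.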

[3] = NCI Yeast Anticancer Drug Screen. Data for the sgs1 mgt1 strain (AID 161);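 note: 0% = growth of cultures given vehicle only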; details: S. cerevisiae sgs1 mgt1 strain, at 50.0 µM, hits give high values
Outline: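 Inhibition of yeast growth, normalised to vehicle-treated controls, is reported for a strain bearing genetic alterations in DNA damage repair.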

[4] = NCI Yeast Anticancer Drug Screen. Data for the cln2 rad14 strain (AID 165);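 note: 0% = growth equal to vehicle treated cultures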; details: S. cerevisiae cln2 rad14 strain, at 50.0 µM, hits give high values
Outline: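 Growth of compound-exposed yeast (cln2 rad14 genotype) measured and expressed as inhibition relative to vehicle.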

[5] = NCI Yeast Anticancer Drug Screen. Data for the bub3 strain (AID 167); details: S. cerevisiae bub3 mutant strain, at 50.0 µM, hits give high values
Outline: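 Compounds were applied to a genetically altered yeast strain carrying a cell-cycle control defect. Growth inhibition was scored against vehicle-treated controls.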

[6] = NCI Yeast Anticancer Drug Screen. Data for the mlh1 rad18 strain (AID 175); details: S. cerevisiae mlh1 rad18 strain growth inhibition; at 50.0 µM; hits give high values
Outline: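 In this whole-cell yeast screen, a strain with altered DNA damage repair is challenged with compound, and its growth is measured against matched vehicle-treated controls.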

Measured: growth inhibition

COc1ccc(N=Cc2c(O)c(O)c(C(C)C)c3cc(C)c(-c4c(C)cc5c(C(C)C)c(O)c(O)c(C=Nc6ccc(OC)cc6)c5c4O)c(O)c23)cc1
inactive: [1] 2.2% | [2] 1.75% | [3] -12.2% | [4] -18.4% | [5] -5.75% | [6] -6.2%

Clc1ccc(-c2nnc3c4ccccc4ccn23)cc1
inactive: [1] 14.5% | [2] -11.1% | [3] -5.1% | [4] 9.55% | [5] -3.95% | [6] 1%

C=C1C(=O)OC2C1C(OC(=O)/C(=C/C)COC(C)=O)CC1(CO1)C1C(OC(=O)/C(=C/C)CO)C=C(C)C21 (stereo not given)
inactive: [1] -20.6% | [2] -19% | [3] -21.1% | [4] 1.55% | [5] -41.1% | [6] -8.05%

CSC1NC(c2ccc(Cl)cc2)=C(C#N)C(=O)N1C1OCC(OC(C)=O)C(OC(C)=O)C1OC(C)=O (stereo not given)
inactive: [1] -10% | [2] -23.6% | [3] -24.2% | [4] -3.85% | [5] -8.6% | [6] -8.8%

Cc1ccc(-n2c(O)c(N=Nc3ccccc3)c(=O)n(-c3ccccc3)c2=S)cc1
inactive: [1] 20.1% | [2] -15.7% | [3] 51.4% | [4] -30.7% | [5] -9.2% | [6] -9.85%

CC(c1ccccc1)N1COc2cc3c(cc2C1)OCN(C(C)c1ccccc1)C3 (stereo not given)
inactive: [1] -21.2% | [2] -2.95% | [3] -29.8% | [4] -11.8% | [5] -6.8% | [6] -17.4%

CN1C(=S)C2=C(c3ccccc3)N(C)C(=S)C2=C1c1ccccc1
inactive: [1] 6% | [2] -6.15% | [3] 10.5% | [4] 28.9% | [5] -2.3% | [6] 26.1%

CC(=O)OC(C)C(=O)OCCOc1ccccc1 (stereo not given)
inactive: [1] 8.7% | [2] -12% | [3] 14.3% | [4] -36.6% | [5] -7.3% | [6] -4%

O=C(Nc1ccc(Cl)cc1)c1cc2cc(N=Nc3ccc(Br)cc3)ccc2oc1=O
inactive: [1] -18.1% | [2] 9.75% | [3] -13.3% | [4] -1.65% | [5] -23.9% | [6] -6.65%

O=C1OC2CC3CC2C1C3C(=O)N1CCCCC1 (stereo not given)
inactive: [1] 11.5% | [2] -1.6% | [3] -8.15% | [4] -33% | [5] -9.65% | [6] -5.4%

CCN(CC)Cc1cc(C(C)(C)CC)cc(-c2ccccc2)c1O
inactive: [1] -11.2% | [2] -33.6% | [3] -12.6% | [4] -24.9% | [5] 8.5% | [6] -4.1%

CCOC(=O)c1c(Br)c(-c2ccc(OC)cc2)c(Br)n1C
inactive: [1] -12.8% | [2] 9.8% | [3] -22.2% | [4] -48% | [5] -39% | [6] -5.95%

O=C(C(=O)c1ccccc1)c1ccccc1
inactive: [1] 9.35% | [2] -0.75% | [3] 11.7% | [4] -22.1% | [5] 9.9% | [6] -1.15%

Cc1ccc(N=Nc2sc(N)nc2-c2ccc(Cl)cc2)cc1
inactive: [1] 28.6% | [2] -2.55% | [3] 35.6% | [4] 39.6% | [5] 17.1% | [6] 62.9%

NC(=O)N/N=C/c1ccc([N+](=O)[O-])s1
inactive: [1] -29.6% | [2] -0.8% | [3] 1.8% | [4] -39% | [5] -6.9% | [6] -8.5%

CN(N)c1nc2c(N)ncnc2n1C1OC(CO)C(O)C1O (stereo not given)
inactive: [1] 25.9% | [2] 24.1% | [3] 30.6% | [4] 13.8% | [5] 30% | [6] 48.3%

O=c1nnc(O)c2n(O)cccc1-2
inactive: [1] -24.2% | [2] -11.8% | [3] 6.55% | [4] -42.5% | [5] -1.75% | [6] 14%

N#CCCCCN1CCCCC1
inactive: [1] -4.85% | [2] -20.9% | [3] -9.95% | [4] 9.8% | [5] -14.6% | [6] 13.6%

O=C(NCCCCl)c1c(O)c2ccccc2[nH]c1=O
inactive: [1] 58.8% | [2] 25.5% | [3] 52% | [4] 18.1% | [5] 46.2% | [6] 27.8%

COc1ccc(/C=N/NS(=O)(=O)c2ccc(/C=C3\NC(=O)N(C)C3=O)cc2)cc1
inactive: [1] -10.5% | [2] 22.1% | [3] -21.9% | [4] 6.5% | [5] -23.7% | [6] 27.1%

Cc1cc(=O)c2c([nH]1)c1c(c3[nH]c(C)cc(=O)c32)Oc2ccccc2O1
inactive: [1] 65.2% | [2] 5% | [3] -2.95% | [4] -10.6% | [5] -5.55% | [6] 27.9%

CCOC(=O)CCC(NC(=O)c1ccc(N=Cc2nc3ccccc3nc2-c2ccccc2)cc1)C(=O)OCC (stereo not given)
inactive: [1] 4.35% | [2] 0.95% | [3] 6.8% | [4] 14.5% | [5] 11.8% | [6] -7.7%

NC(C(F)(F)F)(C(F)(F)F)P(=O)(Cc1ccccc1)Cc1ccccc1
inactive: [1] -8.35% | [2] -47.4% | [3] -18.7% | [4] -13.8% | [5] -23.1% | [6] 7.85%

CSc1cccc(NC(=S)NN/C(=N/S(=O)(=O)c2ccccc2)N2CCCC2)c1
inactive: [1] 6.3% | [2] -17.6% | [3] -1.35% | [4] 2.3% | [5] -2.9% | [6] -1.2%

Nc1c2ccccc2nc2nccnc12
inactive: [1] 3.6% | [2] 2.65% | [3] 5.95% | [4] 16.9% | [5] -3% | [6] 30.4%

OC(CI)C1OCOC2COCOC21 (stereo not given)
inactive: [1] -3.2% | [2] 4.5% | [3] 13.1% | [4] -4% | [5] 16.1% | [6] -3.75%

CC([O-])=C1C(=O)c2ccccc2C1=O.CC([O-])=C1C(=O)c2ccccc2C1=O.CC[O-].CC[O-].[Ti+4]
inactive: [1] 19.4% | [2] 27.6% | [3] 55.4% | [4] 29% | [5] 37.8% | [6] 36.5%

COc1cc(CC2c3cc(OC)c(OC)cc3CC[N+]2(C)C)c(Oc2cc(CC3c4cc(OC)c(OC)cc4CC[N+]3(C)C)ccc2OC)cc1OC (stereo not given)
inactive: [1] 8.35% | [2] 10.1% | [3] -0.85% | [4] -4.45% | [5] -6.05% | [6] 28.6%

Nc1cc(N)nc(S(=O)O)n1
inactive: [1] 18.9% | [2] 2.85% | [3] 16.1% | [4] 10.7% | [5] 19.8% | [6] 35.9%

Nc1ncnc2c1ncn2C1OC(CSCc2ccc(Cl)cc2)C(O)C1O (stereo not given)
inactive: [1] 26.6% | [2] 10.8% | [3] 15.4% | [4] 10.6% | [5] 58.7% | [6] 22.2%

CC(C)(CCCCC(C)(C)NC1=NCCO1)NC1=NCCO1
inactive: [1] -0.2% | [2] -8.8% | [3] 9.9% | [4] -20.6% | [5] -4.45% | [6] -9.4%

Nc1ncc[nH]c1=O
inactive: [1] -16.1% | [2] -4.1% | [3] 1.25% | [4] -4.1% | [5] 2.9% | [6] -20.2%

CC(C)C(NC(=O)c1cnc2ccccc2n1)C(=O)O (stereo not given)
inactive: [1] -8.15% | [2] -5.5% | [3] 0.4% | [4] -51.7% | [5] 6.35% | [6] 7.75%

Cc1[nH]c(=S)[nH]c(=O)c1CCC(C)C
inactive: [1] 9.5% | [2] 14.8% | [3] 14.1% | [4] 52.1% | [5] 37.8% | [6] 6.5%

COC1/C=C/OC2(C)Oc3c(C)c(O)c4c(O)c(c(/C=N/N5CCN(Cc6cccc(C(F)(F)F)c6)CC5)c(O)c4c3C2=O)NC(=O)C(C)=C/C=C/C(C)C(O)C(C)C(O)C(C)C(OC(C)=O)C1C (stereo not given)
inactive: [1] 11.7% | [2] 30.7% | [3] 35.3% | [4] 27.2% | [5] 11.8% | [6] 43.1%

CCOc1cccc(OCC)c1C
inactive: [1] -4.55% | [2] -17.4% | [3] -2.55% | [4] 11.3% | [5] -9% | [6] 14.9%

COC(=O)C1CCC(=O)N1CN(C(C)=O)c1ccccc1 (stereo not given)
inactive: [1] 10.1% | [2] 8.6% | [3] -14.1% | [4] 9% | [5] -5.8% | [6] -30.6%

Cc1cc[n+](C(C)CCC(C)[n+]2ccc(C)cc2)cc1 (stereo not given)
inactive: [1] 25.2% | [2] 20.5% | [3] 42.5% | [4] 27% | [5] 14.2% | [6] 11.8%

CCC(/C=N\NC(=O)CCCC(=O)N/N=C/C(CC)CC)CC
inactive: [1] -0.5% | [2] -8.5% | [3] -18.6% | [4] 5.65% | [5] 5.8% | [6] -0.35%

CC(C)(CNC(=O)C12CC3CC(CC(C3)C1)C2)NC(=O)C12CC3CC(CC(C3)C1)C2
inactive: [1] 15.9% | [2] 12.5% | [3] 14.1% | [4] 11.1% | [5] 0.85% | [6] 27.8%

From PubChem BioAssay (NCI)
